Test results as given in PubChem BioAssay (NCI).
The panel holds about 83,000 compounds, 20% with a hit somewhere; the sample as a whole holds those more often.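 Method: cells in 96-well plates; compound added at one concentration; 48 h incubation; percent growth measured; values under 10 scored active.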 Calls of active or inactive are those of the source.

Legend:
Assay in all cases: NCI-60 one-dose screen, 48 h (100 = growth as untreated, 0 = no growth, -100 = all killed)
Settings in all cases: 10 µM unless noted
NCI-H23 lung = tested on: NCI-H23 lung
NCI-H226 lung = tested on: NCI-H226 lung
NCI-H322M lung = tested on: NCI-H322M lung
HOP-62 NSCLC = tested on: HOP-62 NSCLC
NCI-H460 lung = tested on: NCI-H460 lung
HOP-92 NSCLC = tested on: HOP-92 NSCLC
NCI-H522 lung = tested on: NCI-H522 lung
A549/ATCC NSCLC = tested on: A549/ATCC NSCLC
786-0 renal = tested on: 786-0 renal
COLO 205 colon = tested on: COLO 205 colon

Measured: growth

C/C(=N\O)c1ccc(Cl)cc1
inactive: NCI-H23 lung 110% | NCI-H226 lung 106% | NCI-H322M lung 123% | HOP-62 NSCLC 95.7% | NCI-H460 lung 112% | HOP-92 NSCLC 65.3% | NCI-H522 lung 105% | A549/ATCC NSCLC 97.9% | 786-0 renal 107% | COLO 205 colon 108%

O=[N+]([O-])c1ccc(O)cc1Br
inactive: NCI-H23 lung 95.1% | NCI-H226 lung 93.2% | NCI-H322M lung 105% | HOP-62 NSCLC 92.4% | NCI-H460 lung 104% | HOP-92 NSCLC 44.8% | NCI-H522 lung 90.7% | A549/ATCC NSCLC 103% | 786-0 renal 99.8% | COLO 205 colon 108%

C=CCn1c(SCC(=O)Nc2ccc(C(=O)/C=C/c3ccc(Cl)cc3)cc2)nnc1-c1ccc(Br)cc1
inactive: NCI-H23 lung 83.7% | NCI-H226 lung 80.7% | NCI-H322M lung 91.8% | HOP-62 NSCLC 104% | NCI-H460 lung 83.1% | HOP-92 NSCLC 87.2% | NCI-H522 lung 60.3% | A549/ATCC NSCLC 65.4% | 786-0 renal 89% | COLO 205 colon 118%

COc1ccc(C2=Nc3c(N)nc(N)nc3NC(c3cccc(Nc4ccnc5cc(C(F)(F)F)ccc45)c3)C2)cc1 (stereo not given)
inactive: NCI-H23 lung 85.8% | NCI-H226 lung 97.2% | NCI-H322M lung 99.6% | HOP-62 NSCLC 67.8% | NCI-H460 lung 59.3% | HOP-92 NSCLC 57.3% | NCI-H522 lung 44.9% | A549/ATCC NSCLC 63.1% | 786-0 renal 73% | COLO 205 colon 57.7%

CC(C)c1ccc(C(=O)Nc2nc3ccc(O)c(CN(C)C)c3s2)cc1
inactive: NCI-H23 lung 88.9% | NCI-H226 lung 97.1% | NCI-H322M lung 81.9% | HOP-62 NSCLC 93.4% | NCI-H460 lung 59.5% | HOP-92 NSCLC 81.7% | NCI-H522 lung 79.4% | A549/ATCC NSCLC 80.6% | 786-0 renal 89.9% | COLO 205 colon 84.7%

NS(=O)(=O)c1ccc(N=Nc2c(O)n(Cc3ccccc3)c3ccc(Cl)cc23)cc1
inactive: NCI-H23 lung 91.2% | NCI-H226 lung 34.1% | NCI-H322M lung 84% | HOP-62 NSCLC 64.3% | NCI-H460 lung 64.9% | HOP-92 NSCLC 97.8% | NCI-H522 lung 69.1% | A549/ATCC NSCLC 82.9% | 786-0 renal 48% | COLO 205 colon 94.3%

Cn1ccnc1C(=O)/C=C/c1ccc(C(=O)Nc2ccc(Cl)cc2)cc1
active: NCI-H23 lung -18.7% | NCI-H322M lung 0.414% | HOP-62 NSCLC -4.38% | NCI-H460 lung -28.7% | NCI-H522 lung -5.14% | A549/ATCC NSCLC 6.96% | 786-0 renal -78.8% | COLO 205 colon 1.1%
inactive: NCI-H226 lung 16.8% | HOP-92 NSCLC 17%

CCCc1c(OC(=O)c2ccccc2)nc2[nH]c(=O)sc2c1C
inactive: NCI-H23 lung 99% | NCI-H226 lung 89.9% | NCI-H322M lung 101% | HOP-62 NSCLC 95.6% | NCI-H460 lung 103% | HOP-92 NSCLC 93.3% | NCI-H522 lung 87.4% | A549/ATCC NSCLC 99.6% | 786-0 renal 106% | COLO 205 colon 101%

COC(=O)/C=C1/SC(=Nc2cccc(OC)c2)N(CCc2c[nH]c3ccc(O)cc23)C1=O
inactive: NCI-H23 lung 76.1% | NCI-H226 lung 89.6% | NCI-H322M lung 95.2% | HOP-62 NSCLC 69.8% | NCI-H460 lung 61.3% | HOP-92 NSCLC 50.4% | NCI-H522 lung 54.3% | A549/ATCC NSCLC 87.3% | 786-0 renal 74.3% | COLO 205 colon 106%

CN(C)S(=O)(=O)c1cccc(C(=O)Nc2nc(-c3ccc(F)c(F)c3)cs2)c1
inactive: NCI-H23 lung 45.7% | NCI-H226 lung 46.7% | NCI-H322M lung 106% | HOP-62 NSCLC 99.5% | NCI-H460 lung 49.4% | HOP-92 NSCLC 67.1% | NCI-H522 lung 25.2% | A549/ATCC NSCLC 60.1% | 786-0 renal 64.9% | COLO 205 colon 103%

Clc1ccc(/C=N\N=C\c2ccc(Cl)c(Cl)c2)cc1Cl
inactive: NCI-H23 lung 84.9% | NCI-H226 lung 104% | NCI-H322M lung 102% | HOP-62 NSCLC 95.8% | NCI-H460 lung 47.1% | HOP-92 NSCLC 88.6% | NCI-H522 lung 77.4% | A549/ATCC NSCLC 87.2% | 786-0 renal 97.3% | COLO 205 colon 90.8%

N#C/C(=C\c1c(-c2ccccc2)[nH]c2ccccc12)C(N)=O
inactive: NCI-H23 lung 85.4% | NCI-H226 lung 95.1% | NCI-H322M lung 104% | HOP-62 NSCLC 87.4% | NCI-H460 lung 92.2% | HOP-92 NSCLC 65.1% | NCI-H522 lung 83.3% | A549/ATCC NSCLC 89.5% | 786-0 renal 98.7% | COLO 205 colon 92.8%

Oc1c(Br)cc(Br)c2ccc(Cn3cc(-c4ccc(C(F)(F)F)cc4)nn3)nc12
inactive: NCI-H23 lung 84.7% | NCI-H226 lung 85% | NCI-H322M lung 103% | HOP-62 NSCLC 98.9% | NCI-H460 lung 103% | HOP-92 NSCLC 21.5% | A549/ATCC NSCLC 103% | 786-0 renal 96.9% | COLO 205 colon 59.7%
active: NCI-H522 lung -43.5%

Cc1cccc(CNc2c3ccccc3nc3ccccc23)c1
inactive: NCI-H23 lung 29.7% | NCI-H226 lung 40.6% | NCI-H322M lung 40.3% | HOP-62 NSCLC 40.4% | NCI-H522 lung 52.1% | A549/ATCC NSCLC 22.6% | 786-0 renal 24.2%
active: NCI-H460 lung 8.71% | HOP-92 NSCLC 7.05% | COLO 205 colon -16.2%

c1csc(-c2ccc(CNc3c4ccccc4nc4ccccc34)cc2)c1
inactive: NCI-H23 lung 38.2% | NCI-H226 lung 69% | NCI-H322M lung 50.6% | HOP-62 NSCLC 54.6% | NCI-H460 lung 12.9% | NCI-H522 lung 28.9% | A549/ATCC NSCLC 26.7% | 786-0 renal 30.1%
active: HOP-92 NSCLC -2.1% | COLO 205 colon 5.13%

CCN1CCN(C(=O)[C@]23CCC(C)(C)C[C@@H]2C2=CC[C@@H]4[C@@]5(C)CCC(=O)C(C)(C)[C@@H]5CC[C@@]4(C)[C@]2(C)CC3)CC1
inactive: NCI-H23 lung 64.9% | NCI-H226 lung 71% | NCI-H322M lung 81.2% | HOP-62 NSCLC 78.8% | NCI-H460 lung 25.5% | HOP-92 NSCLC 44.9% | NCI-H522 lung 44.7% | A549/ATCC NSCLC 46.1% | 786-0 renal 50.5% | COLO 205 colon 44.2%

Cn1cc(-c2ccc3nc(-c4ccc(CC(=O)ONc5cc(C(C)(C)C)on5)cc4)cnc3c2)cn1
inactive: NCI-H23 lung 43.7% | NCI-H226 lung 43.2% | NCI-H322M lung 22.8% | HOP-62 NSCLC 37.1% | NCI-H460 lung 25.2% | HOP-92 NSCLC 30.3% | NCI-H522 lung 39.4% | A549/ATCC NSCLC 31.1% | 786-0 renal 23.1% | COLO 205 colon 51.3%

O=C(/C=C/c1ccco1)Nc1ncc(Cc2cccc(C(F)(F)F)c2)s1
inactive: NCI-H23 lung 22.4% | NCI-H226 lung 33.2% | NCI-H322M lung 30.4% | HOP-92 NSCLC 64.3% | A549/ATCC NSCLC 11.6% | 786-0 renal 12.6%
active: HOP-62 NSCLC 1.31% | NCI-H460 lung -0.329% | NCI-H522 lung -15% | COLO 205 colon -47.5%

COc1cccc(/C=C2\COc3ccc(O)c(O)c3C2=O)c1
inactive: NCI-H23 lung 47% | NCI-H226 lung 79.1% | NCI-H322M lung 36.4% | NCI-H460 lung 28.7% | A549/ATCC NSCLC 47.6% | COLO 205 colon 43.3%
active: HOP-62 NSCLC 4.02% | HOP-92 NSCLC -12% | NCI-H522 lung -67% | 786-0 renal -38.1%

Cn1cc(-c2nonc2-c2cn(C)c3ccccc23)c2ccccc21
active: NCI-H460 lung 8.94% | NCI-H522 lung -20.5% | COLO 205 colon -34%
inactive: NCI-H23 lung 43.1% | NCI-H226 lung 81% | NCI-H322M lung 47% | HOP-62 NSCLC 21.2% | HOP-92 NSCLC 48.8% | A549/ATCC NSCLC 21.8% | 786-0 renal 28.1%

C#CCOC(=O)/C=C/c1cn(-c2ccccc2)nc1-c1ccc(OC)cc1
inactive: NCI-H23 lung 89.1% | NCI-H226 lung 81.6% | NCI-H322M lung 99.4% | HOP-62 NSCLC 93% | NCI-H460 lung 95.1% | HOP-92 NSCLC 60.8% | NCI-H522 lung 50% | A549/ATCC NSCLC 77.5% | 786-0 renal 98.9% | COLO 205 colon 121%

COc1cc2c(c(OC)c1OC)CCC(c1cccc(C(=O)Nc3ccc(C#N)cc3)c1)O2 (stereo not given)
inactive: NCI-H23 lung 40.6% | NCI-H226 lung 33% | NCI-H322M lung 77.4% | HOP-62 NSCLC 72.1% | NCI-H460 lung 56.5% | HOP-92 NSCLC 52.3% | NCI-H522 lung 38.4% | A549/ATCC NSCLC 50.9% | 786-0 renal 80.6% | COLO 205 colon 84.8%

CCCCCCCCCCC(CN(CC)CC)C(O)c1ccccc1 (stereo not given)
active: HOP-92 NSCLC -1.6% | NCI-H522 lung -14.4% | COLO 205 colon -42.6%
inactive: NCI-H23 lung 38% | NCI-H226 lung 15.4% | NCI-H322M lung 80.3% | HOP-62 NSCLC 53.4% | NCI-H460 lung 21.7% | A549/ATCC NSCLC 54.7% | 786-0 renal 49.1%

COc1cc2c(c(OC)c1OC)CCC(c1cccc(NC(=O)c3ccc(Br)cc3)c1)O2 (stereo not given)
inactive: NCI-H23 lung 80.1% | NCI-H226 lung 72.4% | NCI-H322M lung 75.1% | HOP-62 NSCLC 87.2% | NCI-H460 lung 93.5% | HOP-92 NSCLC 58.5% | NCI-H522 lung 74.6% | A549/ATCC NSCLC 67.4% | 786-0 renal 97.1% | COLO 205 colon 85.8%

O=S(=O)(c1ccccc1)n1cc2c(c1)-c1nc(Nc3ncccn3)sc1CC2
inactive: NCI-H23 lung 61.9% | NCI-H226 lung 25.9% | NCI-H322M lung 63.6% | HOP-62 NSCLC 22.1% | NCI-H460 lung 68.4% | HOP-92 NSCLC 22% | NCI-H522 lung 55.3% | A549/ATCC NSCLC 35.2% | 786-0 renal 18.3% | COLO 205 colon 61.9%

Cc1ccc(C[P+](c2ccccc2)(c2ccccc2)c2ccccc2)cc1
active: NCI-H23 lung -9.16% | NCI-H460 lung 3.04% | HOP-92 NSCLC -0.267% | COLO 205 colon -15.5%
inactive: NCI-H226 lung 16.1% | NCI-H322M lung 38.8% | HOP-62 NSCLC 13.5% | NCI-H522 lung 10.3% | A549/ATCC NSCLC 26.9% | 786-0 renal 25.6%

COc1ccc(\C=N/N=C(N)/C(N)=N\N=C/c2ccc(OC)cc2)cc1
inactive: NCI-H23 lung 95.6% | NCI-H226 lung 96.1% | NCI-H322M lung 123% | HOP-62 NSCLC 97.8% | NCI-H460 lung 108% | HOP-92 NSCLC 92.5% | NCI-H522 lung 87.5% | A549/ATCC NSCLC 113% | 786-0 renal 123% | COLO 205 colon 107%
